From PubChem BioAssay
Prx2 Sm inh: blocks S. mansoni peroxiredoxin 2 enzymatic activity. S. mansoni Prx2 activity coupled to TGR/GSH (TGR is thioredoxin glutathione reductase), NADPH fluorescence loss, qHTS. 65,000 tested, 0.07% active. Potency, µM
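Coupled assay in which S. mansoni TGR passes NADPH reducing equivalents via glutathione to Prx2, which reduces H2O2. Compounds were preincubated 15 min at room temperature with 25 nM TGR/50 nM Prx2 mix. Kinetic NADPH fluorescence loss (ex 365/em 450 nm) was monitored.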
AmpC inh no det: blocks E. coli AmpC beta-lactamase in absence of detergent; P00811; AmpC nitrocefin hydrolysis, absorbance 480 nm, no detergent; Potency, µM (series often up to 28.7 µM); 71,000 tested, 1.8% active; AID 585
Target sequence (P00811 whole entry, looked up): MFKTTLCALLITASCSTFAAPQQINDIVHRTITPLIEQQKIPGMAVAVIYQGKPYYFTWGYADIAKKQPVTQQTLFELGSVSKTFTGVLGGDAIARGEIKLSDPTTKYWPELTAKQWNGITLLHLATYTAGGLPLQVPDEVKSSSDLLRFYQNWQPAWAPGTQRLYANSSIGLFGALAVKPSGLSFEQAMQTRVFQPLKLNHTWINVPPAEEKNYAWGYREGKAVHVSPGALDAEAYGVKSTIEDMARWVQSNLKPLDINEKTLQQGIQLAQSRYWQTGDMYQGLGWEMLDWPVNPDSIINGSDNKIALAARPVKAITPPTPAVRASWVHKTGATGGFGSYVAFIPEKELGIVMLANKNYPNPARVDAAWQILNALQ
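Enzyme, pH 7.0 phosphate. Compound titrations were pre-incubated with AmpC for 15 min at room temperature before nitrocefin (stock 800 uM) addition; product formation was recorded at 480 nm every 20 s for 4 min.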
AmpC det inh: AmpC beta-lactamase inhibition, detergent assay. P00811. purified AmpC, nitrocefin hydrolysis with detergent. Potency, µM (series often up to 28.7 µM). 71,000 tested, 0.09% active. AID 584; active = well fitted curve in the direction sought with a large enough effect; inconclusive = small, poorly fitted or top-dose-only effect
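E. coli AmpC (5.3 nM) in 20 mM phosphate pH 7.0 with 0.01% Triton X-100, preincubated 15 min RT with compound; nitrocefin (2 uL of 800 uM stock) hydrolysis followed by 480 nm absorbance every 20 s over 4 min.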
Anthrax LT inh: blocks cellular internalization of anthrax lethal toxin | Cells, anthrax lethal toxin internalization, FRET ratio (460/530) | Potency, µM (titrated, usually from 40 µM), most hits filed as inhibitors | 70,000 tested, 0.67% active; also: nearly all actives have a fitted effect of over 50% in size
A number is an active result; i = inactive; ? = inconclusive; nt = no result given; [ ] = remark or other dose. Compounds with a hit are over-represented: about 2.4% of the library has one in this group of screens. Unless noted, calls follow the shape of the full dose curve.

SMILES	Prx2 Sm inh	AmpC inh no det	AmpC det inh	Anthrax LT inh
Cc1noc(C)c1S(=O)(=O)N(CC(=O)N1CCn2c1nc1ccccc12)c1ccc(C(C)C)cc1	i	4µM[single pt active]	i	?
Brc1ccc(Oc2ccc(Br)cc2Br)c(Br)c1	nt	13µM	i	?
CCC(Sc1nccn1C)C(=O)Nc1nnc(C)s1 (stereo not drawn)	i	4µM[single pt active]	i	i
O=C(Nc1nc2c(s1)CCCC2)c1ccc2ncsc2c1	i	i	i	10µM
CC(C)Cc1cc(C(=O)Nc2c(F)cc(F)cc2Br)no1	i	4µM[single pt active]	i	i
COc1ccc2c(c1)c(CC(=O)O)c(C)n2C(=O)c1ccc(Cl)cc1	i	i	i	?
COC(=O)c1ccc(C)c(NC(=O)C2COc3ccccc3O2)c1 (stereo not drawn)	i	i	i	nt
O=C(Nc1ccc2snnc2c1)N1CCSCC1	nt	i	i	i
Cc1ccc(S(=O)(=O)n2nc(OC(=O)c3cccs3)cc2N)cc1	i	i	i	i
CCCc1[nH]nc2c1C1(C(=O)N(CC)c3ccccc31)C(C#N)=C(N)O2 (stereo not drawn)	i	i	i	i
Cc1c(C(=O)NCc2ccc3c(c2)OCO3)oc2ccc(S(=O)(=O)N3CCCCCC3)cc12	i	i	i	?
CCOc1ccc(-c2nc(-c3ccc(OC)c(OC)c3)no2)cc1OCC	i	i	i	nt
O=C(CCl)c1ccccc1	nt	i	i	13µM
O=C(Nc1cccnc1)C1OCCc2ccccc21 (stereo not drawn)	i	i	i	i
O=C(Cn1ncc2c(=O)oc3ccccc3c21)N(Cc1ccco1)C1CCCCC1	i	3.2µM[single pt active]	i	i
CCOc1ccc(NC(=O)C2CC=CCC2C(=O)O)cc1 (stereo not drawn)	i	i	i	i
COc1ccc(NC(=O)CN(C)S(=O)(=O)c2cccc3cccnc23)cc1	i	i	i	i
CC1CCN(CCCNC(=O)c2cc3c(=O)n(C)c4ccccc4c3n2C)CC1	i	i	i	6.3µM
CC(C)Cc1cc(C(=O)Nc2ccc(F)cc2F)no1	i	4µM[single pt active]	i	i
Cc1ccc(-c2csc(N3CCC(C(N)=O)(N4CCCCC4)CC3)n2)cc1	i	4µM[single pt active]	i	i
Cc1cc(C)c2nc3c(c(C(=O)O)c2c1)CCC3	i	i	i	i
COc1cccc(-c2nn(C)c3sc(C(=O)N4CCOCC4)cc23)c1	i	i	i	i
COc1cc(NC(=O)C2COc3ccccc3O2)c(OC)cc1Cl (stereo not drawn)	i	i	i	13µM
CCCCc1cc(=O)oc2cc(C)cc(OCC(=O)O)c12	i	i	i	i
COc1ccc(OC)c(NS(=O)(=O)c2ccc(NC(=O)C3COc4ccccc4O3)cc2)c1 (stereo not drawn)	nt	10µM	i	?
SMILES	Prx2 Sm inh	AmpC inh no det	AmpC det inh	Anthrax LT inh
COc1ccc(NC(=O)CSc2nnc(Cc3cccn3C)n2CCc2ccccc2)cc1OC	i	i	i	?
COc1ccc2cnn(Cc3ccccc3)c(=O)c2c1OC	i	i	i	?
Cc1cccc(C2CC(c3ccc(F)cc3)Nc3nc(N)nn32)c1 (stereo not drawn)	i	4µM[single pt active]	i	i
Cc1ccc(N2C(=O)c3n[nH]c(C)c3C2c2ccccn2)cc1 (stereo not drawn)	i	i	i	i
Cc1onc(-c2ccccc2)c1C(=O)Nc1ccc2c(c1)OCO2	nt	i	i	i
CCOc1ccc2nc(SCC(=O)NC3CCS(=O)(=O)C3)[nH]c2c1 (stereo not drawn)	i	i	i	i
CCCOc1ccc(N2C(=O)CC(NCCCN3CCC(C(N)=O)CC3)C2=O)cc1 (stereo not drawn)	i	i	i	i
COc1ccc(-c2nnc(SCC(=O)N3CCc4ccccc4C3)o2)cc1	i	i	i	i
CCOC(=O)Cn1c(=O)oc2cc(S(=O)(=O)NCc3ccccn3)ccc21	i	i	i	i
O=C(COC(=O)c1ccc2c(c1)OCO2)NCc1ccc(Cl)cc1	i	i	i	i
Cc1nc(S(=O)(=O)N(C)c2ccccc2)c(C#N)c(C)c1Cl	i	i	i	i
CN1CCN(CCCNC(=O)c2cc3c(-c4ccc(Cl)cc4)nn(C)c3s2)CC1	i	i	i	6.3µM
C=CCn1c(SCC(=O)Nc2cccc(OC)c2)nnc1-c1cccnc1	i	i	i	i
Cc1ccc(-n2cnc3c(sc4nccc(N(C)C)c43)c2=O)cc1	nt	i	i	6.3µM
C=CCn1c(COc2ccc(CC)cc2)nnc1SC/C(O)=C(\C#N)c1nc2ccccc2[nH]1	i	1.3µM	i	i
O=C(Cn1cc(C(=O)c2cccs2)c2ccccc21)NCc1ccc2c(c1)OCO2	i	2µM[single pt active]	i	?
Cc1ccc(NC(=O)c2cc(C)on2)cc1	i	i	i	i
CCn1c2ccccc2c2cc(CN3CCN(C(=O)c4ccco4)CC3)ccc21	nt	i	i	?
O=C(Nc1ccccc1)N1CCN(Cc2ccc3c(c2)OCO3)CC1	i	4µM[single pt active]	i	i
O=C(c1ccco1)N1CCN(c2nc3ccccc3n3nnnc23)CC1	i	i	i	i
CC(C)c1nnc(NC(=O)CCC(=O)NCC2CCCO2)s1 (stereo not drawn)	i	i	i	i
Cc1cc(F)c(F)c(C(=O)NC2CC2)c1Cl	i	i	i	i
C=CCn1c(=O)n(CCOC)c(=O)c2sc3ccccc3c21	i	4µM[single pt active]	i	i
Cn1c(=O)c2cc(S(=O)(=O)N3CCOCC3)ccc2n(C)c1=O	i	i	i	i
NC(=O)CN1CC(c2ccccc2)CC1=O (stereo not drawn)	nt	i	i	i
SMILES	Prx2 Sm inh	AmpC inh no det	AmpC det inh	Anthrax LT inh
CCOC(=O)c1cccc(NC(=O)CCS(=O)(=O)c2cccs2)c1	i	i	i	i
O=C(Nc1cccc(-c2cn3cccnc3n2)c1)c1ccc(Br)o1	i	i	i	i
COc1ccccc1N1CCN(c2cc(=O)n(-c3ccc(Br)cc3)c(=O)[nH]2)CC1	i	16µM[single pt active]	i	i
O=C(Nc1nc(-c2ccc(S(=O)(=O)N3CCCC3)cc2)cs1)c1ccco1	i	i	i	nt
Cc1ccc(-c2noc(CN3CCC(C(N)=O)CC3)n2)cc1	i	i	i	i
CCCN(c1ccc(C(C)C)cc1)S(=O)(=O)c1c(C)noc1C	i	i	i	i
CC(=O)Nc1ccc(S(=O)(=O)NCC2CCC(C(=O)NCCCN3CCCC3=O)CC2)cc1 (stereo not drawn)	i	i	i	i
Oc1ccc(N=Cc2ccc(O)c(O)c2)cc1	nt	13µM	i	?
Nc1nc(SCC(=O)c2ccc(Oc3ccccc3)cc2)n[nH]1	i	10µM	i	?
Cn1c(NCc2ccccc2Cl)nc2ccccc21	i	4µM[single pt active]	i	i
NS(=O)(=O)c1ccc(NC(=O)N[C@@H](Cc2ccccc2)C(=O)O)cc1	i	i	i	i
CCOc1ccc(-c2nnc(-c3ccco3)o2)cc1OCC	i	i	i	i
CCOC(=O)N1CCN(c2c(NCCc3ccc(OC)c(OC)c3)c(=O)c2=O)CC1	i	4µM[single pt active]	i	i
Cc1cccc(C2CC(c3ccc(Cl)cc3)Nc3nc(N)nn32)c1 (stereo not drawn)	i	4µM[single pt active]	i	i
O=c1[nH]c2c(s1)C(c1ccccc1)C1C3CCC(C3)C1S2 (stereo not drawn)	i	1.6µM	i	?
Cc1ccnc(N2C(=O)c3ccccc3C2Nc2cccc(C)c2C)c1 (stereo not drawn)	i	i	i	i
CCn1c2ccccc2c2nnc(SCN3C(=O)c4ccccc4C3=O)nc21	nt	i	i	i
CO[C@]1(NC(=O)Cc2cccs2)C(=O)N2C(C(=O)O)=C(COC(N)=O)CS[C@H]21	i	5µM	5µM	5µM
